The values below come from PubChem BioAssay AID588819 (The Scripps Research Institute Molecular Screening Center, 2011).

Molecules are shown by their SMILES. Among all 360,000 compounds or so, about 320 (0.089%) were called active. What follows is part of a selection rich in actives, with near analogues and random picks from the rest. Values without a mark were called inactive. Rule as the data show it: active = activation above about 19% (passing the limit was not always enough); inactive = the rest.

Muscarinic acetylcholine receptor M1 (Homo sapiens), sequence (P11229 whole entry, looked up): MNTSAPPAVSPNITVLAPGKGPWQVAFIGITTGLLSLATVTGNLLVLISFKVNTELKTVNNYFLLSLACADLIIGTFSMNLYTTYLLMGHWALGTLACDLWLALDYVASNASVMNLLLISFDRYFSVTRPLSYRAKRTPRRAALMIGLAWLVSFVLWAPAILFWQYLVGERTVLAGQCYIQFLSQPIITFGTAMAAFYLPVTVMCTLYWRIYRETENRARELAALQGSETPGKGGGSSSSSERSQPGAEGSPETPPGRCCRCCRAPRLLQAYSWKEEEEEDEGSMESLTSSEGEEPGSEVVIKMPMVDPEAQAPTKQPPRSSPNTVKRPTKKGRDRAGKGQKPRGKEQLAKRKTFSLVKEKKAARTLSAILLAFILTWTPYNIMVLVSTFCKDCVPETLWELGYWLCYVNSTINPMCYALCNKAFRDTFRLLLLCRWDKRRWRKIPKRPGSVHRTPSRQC

This experiment has as its target Muscarinic acetylcholine receptor M1 (Homo sapiens) (UniProt P11229). As to the kind of experiment: CHRM1 PAMs potentiating acetylcholine calcium signal – CHO-K1 cells, Fluo-8 calcium fluorescence, 1536-well, primary screen (AID 588819). Particulars: CHO-K1 hM1, Fluo-8 calcium fluorescence, ACh EC20; at 3 µM; stronger effect = higher value; 0% = ACh EC20, 100% = maximal ACh.
On to `Cc1cccc(Nc2ccccc2C(=O)NCc2ccco2)c1C`, for which the activation is -3.33%.
As for `Nc1nnnn1/N=C/c1cccs1`, the activation is 1.93%.
Consider `COC(=O)c1ccc2ccccc2c1OC1OC(CO)C(O)C(O)C1NC(C)=O` (stereo unspecified), for which the activation was 9.3%.
In the case of `O=C(Cc1ccc(NC(=O)C2CCCN(C(=O)C3CCCCC3)C2)cc1)Nc1cccc(C(=O)N2CCCCC2)c1` (stereo unspecified), the activation is 3.87%.
To `CC(=NNC(=O)c1ccncc1)c1ccc(Cl)c(Cl)c1` belongs -2.62%; to `CCN(CC)C(=O)CSc1ncnc2c1cnn2-c1ccccc1`, 1.79%.
As to `CCc1cccc(C)c1NS(=O)(=O)c1c(C)nc2sccn2c1=O`, the activation is 4.98%.
To `CN(C(=O)c1cccc(NC(=O)Cc2ccc(NC(=O)C3CCN(C(=O)C4CCCCC4)CC3)cc2)c1)C1CCC1` belongs 0.54%.
`CN=C(Nc1cccc(S(=O)(=O)N2CCOCC2)c1)c1ccccc1`: the activation was -5.57%.
As to `CCC(C)[C@H](NC(=O)N1CCn2c1nc1ccccc12)C(=O)NCc1ccc(OC)cc1` (stereo partly specified), the activation is 0.16%.
For `O=C(/C=C/c1ccccc1)Nc1nnc(SCC(=O)c2ccc3ccccc3c2)s1`, the activation is 1.55%.
Turning to `Cc1ccc(-n2c(CNc3ccc(F)cc3)nnc2SCC(=O)N2CCOCC2)cc1`, the activation was 7.13%.
`CCC1(CC)NC(=O)N(CC(=O)OCC(=O)NC(=O)c2ccccc2)C1=O`: the activation is 5.54%.
Take `CCn1c(O)c(N=NC2=NC(=O)CS2)c2cc(C)ccc21`: the activation is -1.89%.
As to `Nc1nnnn1/N=C/c1cc([N+](=O)[O-])ccc1O`, the activation is 26.2% (active).
In the case of `CC(C)c1nnc(NC(=O)C2CCCN2S(=O)(=O)c2ccc(Cl)cc2)s1` (stereo unspecified), the activation was 10.2%.
To `Cc1ccc(NC(=O)Cn2cccc2C2=NC(c3ccccc3)CO2)c(C)c1` (stereo unspecified) belongs 6.3%; to `CCOC(=O)c1sc(/N=C/C2=C(O)CC(C)(C)CC2=O)c(C(=O)OCC)c1C`, 2.16%; to `Cc1ccc(C(O)P(=O)(OC(C)C)c2ccc(N(C)C)cc2)cc1` (stereo unspecified), 9.51%.
On to `O=C(O)C1CCN(S(=O)(=O)N2CCOCC2)CC1`, for which the activation was 29.8% (active).
As for `CCOc1ccc2ccccc2c1/C=N/NC(=O)c1c(C)cc(C)[nH]c1=O`, the activation was 7.97%.
Take `COc1ccc(S(=O)(=O)N2CCN(C(=S)NCC3CCCO3)CC2)cc1OC` (stereo unspecified): the activation is 2.58%.
As for `COc1ccc(NC(=O)CN(C)C(=O)CC2CCCCC2)cc1`, the activation is 15.3%.
Turning to `COc1ccc(CN2CC[C@H]3C=CC[C@@H](C(=O)N4CCOCC4)[C@H]3C2=O)cc1OC`, the activation was 1.94%.
For `CCc1ccc(NC(=O)CC2C(=O)NCCN2C(=S)Nc2ccccc2)cc1` (stereo unspecified), the activation is 7.43%.
As to `CSCCC(NC(=O)c1ccco1)C(=O)OCC(=O)Nc1ncc(Cl)c(C)c1Cl` (stereo unspecified), the activation was 20.9% (active).
